Each structure is given as a SMILES string. Hit rate of the full screen: of about 320,000 compounds, about 2,100 (0.66%) were called active. About 53% were inconclusive and are not listed. Calls come from the whole dose curve; as a rule, active = well fitted inhibition curve with a large enough effect in the signal ratio, with a control signal flat (not every such curve was filed as active); inconclusive = small, poorly fitted or top-dose-only effect, or effect the other way, or a change in a side signal; inactive = flat fitted curve, though single readings scatter; the % refers to the signal ratio. The sample as a whole holds a higher share of actives than the screen did.
Potency is the fitted concentration of half-maximal effect.

This test can be described thus: qHTS Assay for Lipid Storage Modulators in Drosophila S3 Cells.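 For cell number change: cells counted by Cell Tracker Red CMTPX staining in the red channel.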 For lipid storage change, negative = inhibition: % is set by controls: 0 for no effect and ±100 for the full control effect. The settings on record: BODIPY lipid droplet fluorescence, 18-24 h, cells fed with added oleic acid; cell number change: measured here: cell count max response; series mostly up to 46.1 µM; lipid storage change, negative = inhibition: at the top concentration. The procedure, abridged:
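Drosophila S3 cells got compounds at several concentrations plus oleic acid (400 uM solution). Laser-scanning cytometry with 488 nm excitation read lipid droplets at 500-530 nm and cells at 575-640 nm. Percent activity was relative to 20 uM Triacsin C.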
For the compound `CC12CCC(c3c(C(=O)N4CCOCC4)nn(-c4ccccc4)c31)C2(C)C` (centres undefined), the “lipid storage change, negative = inhibition” value is 10.8% (inactive) and the cell number change is 15.9%.

As to `CN1CCN(c2ccccc2NC(=O)c2ccc(-c3ccccc3[N+](=O)[O-])o2)CC1`, the Potency is 6.51 µM (active) and the cell number change was -10.4%.

As for `O=C(N/N=C/c1cccc(F)c1)c1csc2c1CCCC2`, the “lipid storage change, negative = inhibition” value was 2.18% (inactive) and the cell number change was 1.41%.

As to `CCCN(CCC)Cc1c(C(=O)N/N=C/c2ccco2)nnn1-c1nonc1N`, the “lipid storage change, negative = inhibition” value was 4.78% (inactive) and the cell number change was 1.25%.

For `CCc1cccc(CC)c1-n1c(SCC(=O)N2CCc3ccccc3C2)nnc1-c1cccnc1`, the Potency was 16.4 µM (active) and the cell number change is 1.33%.

For the compound `Cc1cc(C)nc(Sc2ccc([N+](=O)[O-])cc2[N+](=O)[O-])n1`, the Potency was 16.4 µM (active) and the cell number change is -6.83%.

`CCOc1ccc(/C=C2/Sc3ccc(C(=O)N4CCOCC4)cc3N(C)C2=O)cc1OC`: the Potency is 20.6 µM (active) and the cell number change came to -3.07%.

`COc1cccc(/C(C)=N/NC(=O)c2cc(-c3cccnc3)nc3ccccc23)c1`: the “lipid storage change, negative = inhibition” value was 14.6% (inactive) and the cell number change came to 11.2%.

As to `CCOC(=O)[C@H]1[C@H]2COc3ccccc3[C@@H]2N2C(=O)c3cc(OC)ccc3NC(=O)[C@@]12C`, the “lipid storage change, negative = inhibition” value is 6.45% (inactive) and the cell number change is -11.2%.

In the case of `CCOc1ccc(N(CC(=O)NC(C(C)C)C(C)C)S(=O)(=O)c2ccc(OC)c(OC)c2)cc1`, the “lipid storage change, negative = inhibition” value is -10.3% (inactive) and the cell number change came to 14%.

For the compound `COc1ccc(NC2CCCN(C(=O)COc3ccc(C)cc3)C2)cc1` (centres undefined), the Potency is 2.06 µM (active) and the cell number change is -19.8%.

`COc1ccc(C(C)=O)cc1CSc1nnc(SCc2cc(C(C)=O)ccc2OC)s1`: the “lipid storage change, negative = inhibition” value was 12.7% (inactive) and the cell number change was 7.73%.

As to `CC(=O)c1c(C)[nH]c(C(=O)Nc2ccc3c(c2)OCCO3)c1C`, the “lipid storage change, negative = inhibition” value was 13.6% (inactive) and the cell number change is -13.3%.

As to `O=C(Nc1cccc(S(=O)(=O)N2CCCC2)c1)c1cccc(S(=O)(=O)N2CCOCC2)c1`, the Potency was 1.84 µM (active) and the cell number change was -9.73%.

With `COc1ccc(-c2nc(=S)[nH][nH]2)cc1`, the call was inactive and the cell number change is -14.6%.

Take `O=S(=O)(c1cccc2nsnc12)N1CCN(C/C=C/c2ccccc2)CC1`: the “lipid storage change, negative = inhibition” value was 24.3% (inactive) and the cell number change is 7.87%.

Consider `COc1ccc(C2C(C#N)=C(N)OC3=C2C(=O)CC(C)(C)C3)cc1Cn1nc(C)c([N+](=O)[O-])c1C` (centres undefined), for which the “lipid storage change, negative = inhibition” value was 9.69% (inactive) and the cell number change came out at 4.05%.

As to `CC1=C(C)CC(C(=O)NCC(=O)c2ccccc2)C(C(=O)O)C1` (centres undefined), the result was inactive.

`CC(NC(=O)CCC(=O)NC(C)C1COc2ccccc2O1)C1COc2ccccc2O1` (centres undefined): the “lipid storage change, negative = inhibition” value was -3.23% (inactive) and the cell number change is -1.04%.

Regarding `COC(=O)c1ccc(NC(=O)CN2CCCC2)cc1`, the “lipid storage change, negative = inhibition” value is -7.98% (inactive) and the cell number change was determined as -13.3%.

Take `O=c1[nH]c(COc2ccc(Br)cc2Cl)nc2ccccc12`: the “lipid storage change, negative = inhibition” value was 5.12% (inactive) and the cell number change is -15%.

In the case of `O=c1oc2ccccc2c(N2CCCCC2)c1CN1CCCC1`, the “lipid storage change, negative = inhibition” value was 6.55% (inactive) and the cell number change was found to be 20.3%.

With `Cc1ccc(Cc2nc(-c3cccnc3)no2)cc1`, the “lipid storage change, negative = inhibition” value is 1.98% (inactive) and the cell number change was -9.21%.

For the compound `COc1ccc(N=Nc2ccc3ccccc3c2)c(O)c1`, the Potency is 4.11 µM (active) and the cell number change was -14.1%.

As for `CCOC(=O)N1CCN(C(=O)c2ccc(CNS(=O)(=O)c3ccc(OC)cc3)cc2)CC1`, the compound was classed as inactive.

Turning to `Cc1ccc(C(=O)N2CCC3(CC2)Oc2ccc(F)cc2C(=O)C32CC(c3ccccc3)=NO2)s1` (centres undefined), the “lipid storage change, negative = inhibition” value was 11.6% (inactive) and the cell number change stood at 11.1%.

For the compound `O=C(c1ccco1)N1CCN(c2cc(=O)n(-c3ccc(Cl)cc3)c(=O)[nH]2)CC1`, the “lipid storage change, negative = inhibition” value is -21.2% (inactive).

With `Cc1ccccc1C(=O)Nc1ccnn1C1CCN(Cc2c(C)n(C)c3ccccc23)CC1`, the call was inactive and the cell number change is 1.16%.

Regarding `O=C(Cn1cc(S(=O)(=O)Cc2ccccc2F)c2ccccc21)N1CCOCC1`, the “lipid storage change, negative = inhibition” value is -4.09% (inactive) and the cell number change came out at 9.64%.

Consider `CCCN(c1ccccc1F)S(=O)(=O)c1cc(-c2cc(C)no2)ccc1OC`, for which the Potency is 4.61 µM (active) and the cell number change is -29.5%.

Take `CC1=NN(C(=O)Cc2ccc([N+](=O)[O-])cc2)C(O)(C(F)(F)C(F)(F)F)C1` (centres undefined): the “lipid storage change, negative = inhibition” value was 5.48% (inactive) and the cell number change was 24%.

As for `O=C(CSc1nnc(-c2cccnc2)n1CCN1CCCCC1)Nc1cccc(Cl)c1`, the “lipid storage change, negative = inhibition” value was 0.818% (inactive) and the cell number change was 11.7%.

On to `O=C1C2C(C(=O)N1Cc1cccnc1)C1C=CC2C12CC2` (centres undefined), for which the outcome was inactive and the cell number change is -2.7%.

For `COc1ccc(OC)c(S(=O)(=O)N2CCCC(C(=O)N3CCCCCC3)C2)c1` (centres undefined), the Potency was 3.26 µM (active) and the cell number change came out at -13.8%.

For `C=CCn1c(SCc2nc3sc(C(=O)O)c(C)c3c(=O)[nH]2)nnc1-c1ccccc1`, the “lipid storage change, negative = inhibition” value was 3.05% (inactive) and the cell number change came out at -15.1%.

Take `CCN1CCN(Cc2ccc(NC(=O)c3ccc(C)c(NC(=O)N4CCNC4=O)c3)cc2C(F)(F)F)CC1`: the “lipid storage change, negative = inhibition” value was 17.8% (inactive) and the cell number change is 25.7%.

As for `COCCn1c(=S)[nH]c2cc(C(=O)NC(C)C)ccc2c1=O`, the outcome was inactive.

`COc1ccc(CN(Cc2ccc(OC)cc2)S(=O)(=O)c2ccc(-n3cnnn3)c(C)c2)cc1`: the “lipid storage change, negative = inhibition” value was -11.8% (inactive) and the cell number change is -0.43%.

`CSC1=NCCN1C(=O)c1c(F)cccc1F`: the “lipid storage change, negative = inhibition” value was 3% (inactive) and the cell number change was 10.5%.

Take `c1ccc(CCNCC2COc3ccccc3O2)cc1` (centres undefined): the “lipid storage change, negative = inhibition” value was 7.04% (inactive) and the cell number change turned out to be 16.7%.

As to `Cc1ccc(SCC(=O)OCC(=O)NC(C)c2ccc(Br)cc2)cc1` (centres undefined), the call was inactive and the cell number change was determined as -2.31%.

For `CCOC(=O)C1=C(N)OC2=C(C(=O)CC(C)(C)C2)C1c1cccnc1` (centres undefined), the “lipid storage change, negative = inhibition” value is 26.8% (inactive) and the cell number change was -4.63%.

On to `Cc1ccc[n+](/C(=C\C(=C=[N-])C#N)C(=O)c2ccc(Cl)cc2)c1`, for which the “lipid storage change, negative = inhibition” value is 6.04% (inactive) and the cell number change was 18.6%.

With `c1ccc(CNc2ccc(CNc3ncn[nH]3)cc2)cc1`, the “lipid storage change, negative = inhibition” value is 2.01% (inactive) and the cell number change was 13.8%.

As to `CCOC(=O)C1(C)NC(c2cccc(C)c2)C2C(=O)N(c3ccccc3)C(=O)C21` (centres undefined), the “lipid storage change, negative = inhibition” value is 7.92% (inactive) and the cell number change is 1.72%.

With `CCN(CC)S(=O)(=O)c1ccc(/C=C/C(=O)OCC(=O)Nc2cccc3ccccc23)cc1`, the “lipid storage change, negative = inhibition” value is 7.73% (inactive) and the cell number change is 15.5%.

Regarding `CCC(=O)Nc1ccc2oc(-c3cccnc3)nc2c1`, the “lipid storage change, negative = inhibition” value was 6.31% (inactive) and the cell number change came to 17.6%.

For the compound `Brc1ccccc1CN1CCC(N2CCCCC2)CC1`, the “lipid storage change, negative = inhibition” value was 11.6% (inactive) and the cell number change was -5.87%.

As for `COc1ccc(CC2S/C(=N/N=C/c3ccc(O)cc3)NC2=O)cc1` (centres undefined), the “lipid storage change, negative = inhibition” value is -8.38% (inactive) and the cell number change is 8.53%.

Source of the values: PubChem BioAssay AID2685 (National Center for Advancing Translational Sciences (NCATS), 2010).
